Data on 51 molecules can be found in PubChem BioAssay AID624491 (Broad Institute, 2012).

Each structure is given as a SMILES string. Hit rate of the full screen: of about 1,800 compounds, about 1,400 (78%) were called active. Roughly 2% stayed inconclusive and do not appear here. So high a share suggests a set chosen from earlier hits. A selection follows. Potency and affinity values are given separately. Unmarked numbers belong to inactive results.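 Rule for the calls: active = fitted curve crossing a set activation limit at or below the highest valid dose tested; inconclusive = flat fit at 30 to 70% activation, or poor fit; inactive = the rest, including signal decreases.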

The nature of the assay: blockers of NLG process in reporter cells – D54 ERlucT cells, luminescence, cherry-picks, dose response (AID 624491).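 Note: signal gain reflects blocked N-linked glycosylation of a luciferase reporter.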 Conditions: D54 ERlucT glycosylation luciferase reporter, 24 h, 100% = twice neutral-control luminescence; series mostly up to 19.5 µM; activation (NLG inhibition): at the top concentration.
With `COc1ccc(NC(=O)C2Cc3c(-c4ccc5c(c4)OCO5)ccnc3O2)cc1` (stereo unspecified), the “activation (NLG inhibition)” value was -4.2%. The result for `O=C(O)c1ccccc1OC(C(=O)Nc1cc(Cl)cc(Cl)c1)c1ccccc1` (stereo unspecified) reads 173%. Take `CCOc1cc(S(=O)(=O)NCc2ccc(OC)cc2)c(OCC)cc1-n1cnnn1`: the “activation (NLG inhibition)” value is 74.3%. Consider `CCOc1ccc2c(c1)C(=NNC(=O)c1ccncc1)c1cc(OCC)ccc1-2`, for which the “activation (NLG inhibition)” value was 12.9%.

With `Cc1cc(O)c(NC(=O)c2cc([N+](=O)[O-])ccc2Cl)cc1C`, the “activation (NLG inhibition)” value was 41.7%. For the molecule `O=C(Nc1cccc(C(F)(F)F)c1)c1sc(Cl)nc1C(F)(F)F`, the “activation (NLG inhibition)” value was 6.11%. On to `O=C(Cc1cccs1)NCCS(=O)(=O)N1CCN(c2ccccc2F)CC1`, for which the “activation (NLG inhibition)” value was 31.5%. The result for `CNC(=O)COC(=O)c1ccccc1C(=O)c1ccc(Cl)c([N+](=O)[O-])c1` reads 11% [at 1.2 µM]. For `CCCn1c2ccccc2c2cnn(CC(=O)NC3CCCC(C)C3C)c(=O)c21` (stereo unspecified), the “activation (NLG inhibition)” value was 9.84% [at 5 µM].

Turning to `CCc1ccc(NC(=O)Cn2c(=O)n(CCC(=O)NC3CCN(Cc4ccccc4)CC3)c(=O)c3ccccc32)cc1`, the “activation (NLG inhibition)” value is 133%. The result for `COc1ccc(CN(C(=O)c2ccc(CN3CCOCC3)o2)C(C(=O)NCC2CCCO2)c2ccc(F)cc2)cc1` (stereo unspecified) reads 2.01%; that for `Nc1c(C(=O)c2ccccc2)sc2nsc(SCCN3CCOCC3)c12`, 28.1%. The result for `O=C1OC(c2ccc(F)cc2)CC1CN1CCOCC1` (stereo unspecified) reads 13.6%. The result for `COC(=O)Nc1ccc(S(=O)(=O)N2CCCc3ccccc32)cc1` reads -4.31%; that for `CCOc1ccc2[nH]c(=O)c(CN(Cc3ccc(F)cc3)C(=O)c3ccco3)cc2c1`, 31.5%. For `O=C(N/N=C/c1cccnc1)c1cc(-c2ccc(Br)cc2)nc2ccccc12`, the “activation (NLG inhibition)” value is 9.58%.

Regarding `CC1Nc2ncnc(N3CCc4ccccc4C3)c2N(Cc2ccc(Br)cc2)C1=O` (stereo unspecified), the “activation (NLG inhibition)” value is 41.9%.

On to `COc1ccc(CN2C(=O)C(C)Nc3ncnc(N4CCc5ccccc5C4)c32)cc1` (stereo unspecified), for which the “activation (NLG inhibition)” value was 6.37%. Turning to `Cc1cccc2[nH]c3c(N4CCC5(CC4)OCCO5)ncnc3c12`, the “activation (NLG inhibition)” value is 23.9%. As for `COc1ccc(Cn2c(=O)c3[nH]cnc3n(-c3ccccc3C)c2=O)cc1`, the “activation (NLG inhibition)” value was 41.5%.

In the case of `O=C(Nc1ccccc1)N1CCC(c2nc(-c3ccc(S(=O)(=O)N4CCOCC4)cc3)no2)CC1`, the “activation (NLG inhibition)” value is 17.9%. `COc1cc(/C=C/C(=O)c2ccc(Cl)s2)cc(OC)c1O`: the “activation (NLG inhibition)” value is 11.1%. In the case of `COc1ccc(/C=C/C(=O)c2ccc3c4c(cccc24)CC3)cc1`, the “activation (NLG inhibition)” value was 41.7%. Turning to `COc1cc(O)c(C(=O)/C=C/c2ccccc2)c(OC)c1`, the “activation (NLG inhibition)” value is 18.2%. The result for `COc1ccc(/C=C2\CN(Cc3ccccc3)C/C(=C\c3ccc(OC)cc3)C2=O)cc1` reads -8.86%; that for `CN1C/C(=C\c2ccc(N3CCOCC3)cc2)C(=O)/C(=C/c2ccc(N3CCOCC3)cc2)C1`, -8.7%.

With `CCOc1ccc(/C=C/C(=O)c2ccccc2)cc1OC`, the “activation (NLG inhibition)” value is 28.2%.

With `COc1ccc(C(=O)/C=C/c2ccc(OC3CSC3)cc2)cc1OC`, the “activation (NLG inhibition)” value was 55.4%.

As to `COc1ccc(C2=Nn3c(nnc3-c3ccco3)SC2)cc1`, the “activation (NLG inhibition)” value is 68.5%. As for `COc1ccc(OC)c(-c2nnc3n2N=C(c2ccc(OC)c(OC4CCCC4)c2)CS3)c1`, the figure is -3.46%; as for `COc1ccc(C2=Nn3c(nnc3-c3ccc(OC)cc3)SC2)cc1`, 7.21%.

In the case of `COc1ccc2nc(-c3ccco3)c(-c3ccco3)nc2c1`, the “activation (NLG inhibition)” value is 2.38%. With `O=S1(=O)C=CC(Nc2cccc(Cl)c2)C1` (stereo unspecified), the “activation (NLG inhibition)” value was 19.2%. With `O=C(CSc1nc2nc(-c3cccs3)cc(C(F)(F)F)c2c(=O)[nH]1)C(F)(F)F`, the “activation (NLG inhibition)” value was 36.6%. The result for `Cc1ccc(C)n1-c1ccc(C(=O)/C=C/N(C)C)cc1` reads 5.31%. With `Cc1ccc(-c2cc(NC(=O)CCl)n(-c3ccccc3)n2)cc1`, the “activation (NLG inhibition)” value was -70.1%. As for `CCOc1ccccc1NC(=O)Cn1nnc(C(=O)NCc2ccc3c(c2)OCO3)c1N`, the figure is 46.6%. The result for `COc1cc(Cl)c(C)cc1NC(=O)CN1CCN(C(=O)C2CC2)CC1` reads 21.3%; that for `COc1ccc(NC(=O)C2Cc3c(-c4cccc(C(C)=O)c4)ccnc3O2)cc1` (stereo unspecified), 16.6%; that for `CCNC(=O)COc1ccc(/C=C2\COc3ccccc3C2=O)cc1OC`, 19.8% [at 5 µM].

As to `CN(Cc1ccc(Cl)s1)C(=O)CCl`, the “activation (NLG inhibition)” value was -17.1%. In the case of `CCN(CC(=O)NCc1ccc(F)cc1)C(=O)/C=C/c1ccc(OC)c(S(=O)(=O)NC(C)C)c1`, the “activation (NLG inhibition)” value is 40%. On to `CN1C(=O)c2cccc3c(S(=O)(=O)Nc4ccccc4F)ccc1c23`, for which the “activation (NLG inhibition)” value was 52.8%.

As to `CCN(CC)CCCNC(=O)c1cc2c(=O)n(CC)c3ccccc3c2s1`, the “activation (NLG inhibition)” value was 21.5%. As for `COc1cc(C2=NOC(C(=O)NCc3cccs3)C2)cc(OC)c1OC` (stereo unspecified), the figure is 26.4%; as for `CCOC(=O)Nc1c2ccccc2nc2ccccc12`, 62.4%; as for `O=C(O)c1ccc(CN2C(=O)c3cccc4c([N+](=O)[O-])ccc(c34)C2=O)cc1`, -46.8%.

On to `Cc1noc(C)c1COc1ccc(C(=O)NNC(=O)c2ccccc2)cc1`, for which the “activation (NLG inhibition)” value is 44.8%. As for `CC[C@@]1(c2ccccc2OC)ON(c2ccccc2C(F)(F)F)C1=O`, the figure is 10.9%; as for `COc1ccccc1C1=NOC(COc2ccc3c(C)cc(=O)oc3c2)C1` (stereo unspecified), 33.4%. The result for `COc1cccc(C(=O)Nc2ncc3c(n2)CC(c2ccc(OC)cc2OC)CC3=O)c1` (stereo unspecified) reads 37.5%.
